Here are results for 39 compounds from ChEMBL document CHEMBL3988442, “University of Dundee, Small-Polar-MMV Screening Library” (2021).

Entries with a potency or affinity are not part of this list.

Sequence of Protein translocase subunit SecA (Escherichia coli (strain K12)) (P10408 whole entry): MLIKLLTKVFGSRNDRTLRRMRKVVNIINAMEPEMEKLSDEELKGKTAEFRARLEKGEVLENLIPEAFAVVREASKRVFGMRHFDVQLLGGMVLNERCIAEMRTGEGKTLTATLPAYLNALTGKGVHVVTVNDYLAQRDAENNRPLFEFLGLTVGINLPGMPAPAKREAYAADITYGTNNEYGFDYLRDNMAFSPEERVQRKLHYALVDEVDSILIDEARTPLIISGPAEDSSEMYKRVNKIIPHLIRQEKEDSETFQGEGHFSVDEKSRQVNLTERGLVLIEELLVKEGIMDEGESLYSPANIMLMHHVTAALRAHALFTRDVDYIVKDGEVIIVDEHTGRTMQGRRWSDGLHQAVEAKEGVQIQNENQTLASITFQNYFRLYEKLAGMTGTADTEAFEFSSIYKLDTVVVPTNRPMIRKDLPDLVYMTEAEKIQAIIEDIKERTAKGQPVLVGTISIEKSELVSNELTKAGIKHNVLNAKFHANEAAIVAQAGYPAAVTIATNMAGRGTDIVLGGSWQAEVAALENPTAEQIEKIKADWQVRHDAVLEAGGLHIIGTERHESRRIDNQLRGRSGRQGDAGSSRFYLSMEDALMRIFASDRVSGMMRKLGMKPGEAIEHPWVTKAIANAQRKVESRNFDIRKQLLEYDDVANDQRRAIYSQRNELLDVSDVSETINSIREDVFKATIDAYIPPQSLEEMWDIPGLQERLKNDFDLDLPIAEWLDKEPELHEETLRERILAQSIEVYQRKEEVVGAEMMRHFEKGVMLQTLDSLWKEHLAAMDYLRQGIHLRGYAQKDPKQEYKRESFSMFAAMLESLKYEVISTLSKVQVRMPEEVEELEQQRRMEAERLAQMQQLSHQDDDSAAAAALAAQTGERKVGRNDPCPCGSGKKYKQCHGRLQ

The first experiment has as its target Protein translocase subunit SecA (Escherichia coli (strain K12)) (UniProt P10408). In words: Assay to Identify E. coli SecA ATPase Inhibitors. It is filed as functional. More on the design: scale not given: direction of the effect not stated beside the values. The conditions noted are these: 30 µM.
With `CCc1cnc(CN(C(C)=O)C2CCN(CCc3cnn(C)c3)C2)o1` (stereo not drawn), the Percent Effect is -2.73%.
For the compound `CC(C)c1nnc2n1CC(CNCc1ccncc1)CC2` (stereo not drawn), the Percent Effect is -1.84%.
On to `O=S(=O)(Cc1ccccc1F)NCCN1CCOCC1`, for which the Percent Effect is -4.08%.
The same measure, in the same setting: next, `COc1cc(C(=O)N2CCC(c3n[nH]c(C4CC4)n3)CC2)ccc1C`: -4.66%; `CC(C)(C)C(=O)NS(=O)(=O)c1ccc(C#N)cc1C(F)(F)F`: -3.4%.
Turning to `O=C(N1CCCO1)[C@@]12CCO[C@@H]1CCN(C1CCCCC1)C2`, the Percent Effect was -5.99%.
Regarding `O=C(c1ccccc1-n1cccn1)N1CCCN(c2cccnn2)CC1`, the Percent Effect is -2.4%.
As for `Cc1cc(C)n(CC2CCCN2C(=O)c2cnn(C)c2C2CC2)n1` (stereo not drawn), the Percent Effect is -0.918%.
As to `CCC(C)(NCC(=O)Nc1nc(C)cs1)c1nc(C)cs1` (stereo not drawn), the Percent Effect stood at 0.0522%.
Consider `CCOc1nnc(CN2CCC(N(C)Cc3noc(C)n3)C2)s1` (stereo not drawn), for which the Percent Effect is -0.236%.
Turning to `Cc1ccc(=O)n(CC2(O)CCN(Cc3cnc(C)nc3)CC2)n1`, the Percent Effect is -6.32%.
For `O=C(Cn1c(=O)n(Cc2ccco2)c2ncccc21)Nc1ccccn1`, the Percent Effect is -8.13%.
On to `COc1cccc(N2CCN(CC(O)c3cc(C)sc3C)CC2)c1` (stereo not drawn), for which the Percent Effect was -4.6%.
Regarding `CCOCC(=O)NC1(c2cccc(Br)c2)CC1`, the Percent Effect is -8.13%.
On to `CCc1noc(C(C)N(C)CC(=O)Nc2ccc(C)cc2)n1` (stereo not drawn), for which the Percent Effect is -4.41%.
Turning to `CCn1cnnc1CNC(=O)c1cc(Cl)ccc1OC`, the Percent Effect was -2.18%.
For the compound `CCc1nc(CNC(=O)Nc2ccc(C(=O)NC)cc2C)cs1`, the Percent Effect was -5.84%.
Turning to `O=C(CCc1cccs1)N1CCC(Nc2cccnn2)CC1`, the Percent Effect was -7.51%.
With `COCC(=O)N1CCCC1c1cc(Nc2nnc(C)s2)nc(C)n1` (stereo not drawn), the Percent Effect was -7.56%.
On the same count and under the same terms, as for `CCn1ccnc1CN1C[C@@H](CN2CCCC2)[C@@H](CO)C1`, the figure is -6.84%; as for `COc1ccccc1CC(=O)NCc1c(C)nc2cc(=O)[nH]n2c1C`, -2.98%; as for `Cc1cc(-c2nnc(SCC(=O)O)n2C(C)c2ccccc2)nn1C` (stereo not drawn), -4.08%.
As to `CCOCCOC(C)C(=O)NCc1cn2cc(Br)ccc2n1` (stereo not drawn), the Percent Effect is -0.315%.
Regarding `CCc1nc2n(n1)CC(NCc1nc(C)ccc1O)CC2` (stereo not drawn), the Percent Effect is -5.74%.
Consider `COc1ccccc1CC(=O)NS(C)(=O)=O`, for which the Percent Effect was -4.83%.
As to `Cn1ccc(C(=O)NC2CCC23CCN(C(=O)c2ccncc2)CC3)c1` (stereo not drawn), the Percent Effect is 3.11%.
Turning to `O=C1N(c2ccc(F)cc2)Cc2nc(=O)n(Cc3cccc(Cl)c3)n21`, the Percent Effect amounted to 0.397%.
Consider `CNc1oc(-c2cc(S(=O)(=O)N3CCCCCC3)c(C)o2)nc1C#N`, for which the Percent Effect was -5.54%.
In the case of `COc1ccc(CN2CCCC3(CCN(c4ccsc4)C3=O)C2)cc1` (stereo not drawn), the Percent Effect was -1.81%.
Turning to `CCCc1n[nH]c(C2CN(CCCOc3ccccc3)CCO2)n1` (stereo not drawn), the Percent Effect is -5.86%.
On the same count and under the same terms, as for `COCCNC(=O)c1sc(Nc2ccc(Cl)cn2)nc1C`, the figure is -1.6%; as for `c1ccc(CCN2CCOC(Cn3cccn3)C2)nc1` (stereo not drawn), -6.2%; as for `CC1=Nc2c(c(=O)[nH]n2C(C)C)C(c2ccccc2)S1` (stereo not drawn), -5.22%.
In the case of `CCCS(=O)(=O)N1CCO[C@H]2[C@H](OCc3ccccn3)CC[C@@H]21`, the Percent Effect is -9.04%.
In the case of `Cc1nn(C)c(C)c1C1CCCN1C(=O)CCNc1ncccn1` (stereo not drawn), the Percent Effect was -5.59%.
For the compound `Cn1c(Cn2ccnc2)nnc1C1CCCN(C2CCCCC2)C1` (stereo not drawn), the Percent Effect was -3.14%.
Still for that read-out and setting: next, `Cc1cc(N2CCN(C(=O)c3cc(Cl)c[nH]3)CC2)nc(N)n1`: 0.0114%.
Consider `CCNc1cc2c(nn1)CCN(C(=O)c1ccc(NC3CC3)nc1)C2`, for which the Percent Effect was -3.24%.
As to `Cc1cn2c(n1)CCC(NC(=O)CCn1ccnn1)C2` (stereo not drawn), the Percent Effect is -3.55%.

A further experiment addresses T1, Ubiquitin-activating enzyme e1, putative (Leishmania donovani (strain BPK282A1)) (UniProt E9BSI1).
T1 sequence (whole entry): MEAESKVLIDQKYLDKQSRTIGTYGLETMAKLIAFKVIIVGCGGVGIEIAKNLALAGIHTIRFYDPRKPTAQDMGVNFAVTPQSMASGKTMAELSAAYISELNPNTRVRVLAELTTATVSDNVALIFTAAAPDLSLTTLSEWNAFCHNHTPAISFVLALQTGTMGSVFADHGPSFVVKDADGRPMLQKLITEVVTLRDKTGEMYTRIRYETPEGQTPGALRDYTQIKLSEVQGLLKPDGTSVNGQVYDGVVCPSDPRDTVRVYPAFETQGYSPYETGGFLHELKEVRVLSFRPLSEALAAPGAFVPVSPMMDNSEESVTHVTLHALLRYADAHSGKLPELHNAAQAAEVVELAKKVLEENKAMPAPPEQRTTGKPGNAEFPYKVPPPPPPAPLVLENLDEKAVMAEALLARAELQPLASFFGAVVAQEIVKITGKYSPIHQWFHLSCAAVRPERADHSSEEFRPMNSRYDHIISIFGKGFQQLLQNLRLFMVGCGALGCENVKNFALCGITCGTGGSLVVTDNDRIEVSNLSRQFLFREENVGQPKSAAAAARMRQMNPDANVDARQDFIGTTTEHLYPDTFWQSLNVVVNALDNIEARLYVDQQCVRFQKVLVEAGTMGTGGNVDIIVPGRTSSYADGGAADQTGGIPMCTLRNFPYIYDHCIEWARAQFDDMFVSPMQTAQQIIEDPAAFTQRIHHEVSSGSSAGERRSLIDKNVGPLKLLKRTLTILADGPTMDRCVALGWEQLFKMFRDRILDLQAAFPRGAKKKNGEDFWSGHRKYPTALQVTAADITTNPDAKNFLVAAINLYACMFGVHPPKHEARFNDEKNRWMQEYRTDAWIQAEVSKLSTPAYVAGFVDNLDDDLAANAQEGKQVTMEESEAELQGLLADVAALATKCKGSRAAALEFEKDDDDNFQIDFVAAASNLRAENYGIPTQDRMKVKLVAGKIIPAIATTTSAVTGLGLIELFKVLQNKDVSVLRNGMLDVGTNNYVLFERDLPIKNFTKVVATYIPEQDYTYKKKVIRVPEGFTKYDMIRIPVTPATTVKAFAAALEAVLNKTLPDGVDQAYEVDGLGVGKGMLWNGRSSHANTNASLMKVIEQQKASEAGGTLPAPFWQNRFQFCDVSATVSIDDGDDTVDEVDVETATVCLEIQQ
Description: Leishmania donovani Ubiquitin Activating Enzyme (LdE1). Also noted: scale not given: direction of the effect not stated beside the values. It is filed as functional. The note with it: 30 µM.
As to `CCc1cnc(CN(C(C)=O)C2CCN(CCc3cnn(C)c3)C2)o1` (stereo not drawn), the Percent Effect was found to be 18.4%.
Still for that read-out and setting: next, `CC(C)c1nnc2n1CC(CNCc1ccncc1)CC2` (stereo not drawn): 4.17%; `O=S(=O)(Cc1ccccc1F)NCCN1CCOCC1`: 8%; `COc1cc(C(=O)N2CCC(c3n[nH]c(C4CC4)n3)CC2)ccc1C`: -1.27%.
`CC(C)(C)C(=O)NS(=O)(=O)c1ccc(C#N)cc1C(F)(F)F`: the Percent Effect is 8.11%.
For `O=C(N1CCCO1)[C@@]12CCO[C@@H]1CCN(C1CCCCC1)C2`, the Percent Effect is 16%.
As for `O=C(c1ccccc1-n1cccn1)N1CCCN(c2cccnn2)CC1`, the Percent Effect was -15.6%.
Take `Cc1cc(C)n(CC2CCCN2C(=O)c2cnn(C)c2C2CC2)n1` (stereo not drawn): the Percent Effect was determined as 2.7%.
As to `CCC(C)(NCC(=O)Nc1nc(C)cs1)c1nc(C)cs1` (stereo not drawn), the Percent Effect was 10.8%.
With `CCOc1nnc(CN2CCC(N(C)Cc3noc(C)n3)C2)s1` (stereo not drawn), the Percent Effect was 13.2%.
In the case of `Cc1ccc(=O)n(CC2(O)CCN(Cc3cnc(C)nc3)CC2)n1`, the Percent Effect is 6.76%.
With `O=C(Cn1c(=O)n(Cc2ccco2)c2ncccc21)Nc1ccccn1`, the Percent Effect came to 1.35%.
As for `COc1cccc(N2CCN(CC(O)c3cc(C)sc3C)CC2)c1` (stereo not drawn), the Percent Effect worked out at 20.3%.
`CCOCC(=O)NC1(c2cccc(Br)c2)CC1`: the Percent Effect came out at 0%.
On to `CCc1noc(C(C)N(C)CC(=O)Nc2ccc(C)cc2)n1` (stereo not drawn), for which the Percent Effect amounted to 0%.
As to `CCn1cnnc1CNC(=O)c1cc(Cl)ccc1OC`, the Percent Effect amounted to 8.86%.
`CCc1nc(CNC(=O)Nc2ccc(C(=O)NC)cc2C)cs1`: the Percent Effect turned out to be 16%.
The same measure, in the same setting: as for `O=C(CCc1cccs1)N1CCC(Nc2cccnn2)CC1`, the figure is -23.7%; as for `COCC(=O)N1CCCC1c1cc(Nc2nnc(C)s2)nc(C)n1` (stereo not drawn), 0%.
As to `CCn1ccnc1CN1C[C@@H](CN2CCCC2)[C@@H](CO)C1`, the Percent Effect was -2.7%.
Still for that read-out and setting: next, `COc1ccccc1CC(=O)NCc1c(C)nc2cc(=O)[nH]n2c1C`: 0%.
Turning to `Cc1cc(-c2nnc(SCC(=O)O)n2C(C)c2ccccc2)nn1C` (stereo not drawn), the Percent Effect was determined as 12.5%.
With `CCOCCOC(C)C(=O)NCc1cn2cc(Br)ccc2n1` (stereo not drawn), the Percent Effect came to 0%.
Turning to `CCc1nc2n(n1)CC(NCc1nc(C)ccc1O)CC2` (stereo not drawn), the Percent Effect stood at 7.89%.
For the compound `COc1ccccc1CC(=O)NS(C)(=O)=O`, the Percent Effect turned out to be 5.2%.
On the same count and under the same terms, next, `Cn1ccc(C(=O)NC2CCC23CCN(C(=O)c2ccncc2)CC3)c1` (stereo not drawn): 11%.
As for `O=C1N(c2ccc(F)cc2)Cc2nc(=O)n(Cc3cccc(Cl)c3)n21`, the Percent Effect was -4%.
The same measure, in the same setting: as for `CNc1oc(-c2cc(S(=O)(=O)N3CCCCCC3)c(C)o2)nc1C#N`, the figure is -9.33%; as for `COc1ccc(CN2CCCC3(CCN(c4ccsc4)C3=O)C2)cc1` (stereo not drawn), 0%.
For `CCCc1n[nH]c(C2CN(CCCOc3ccccc3)CCO2)n1` (stereo not drawn), the Percent Effect amounted to 1.27%.
On to `COCCNC(=O)c1sc(Nc2ccc(Cl)cn2)nc1C`, for which the Percent Effect was 20%.
With `c1ccc(CCN2CCOC(Cn3cccn3)C2)nc1` (stereo not drawn), the Percent Effect was found to be 5.2%.
Regarding `CC1=Nc2c(c(=O)[nH]n2C(C)C)C(c2ccccc2)S1` (stereo not drawn), the Percent Effect came to 4%.
For `CCCS(=O)(=O)N1CCO[C@H]2[C@H](OCc3ccccn3)CC[C@@H]21`, the Percent Effect worked out at 8.11%.
Turning to `Cc1nn(C)c(C)c1C1CCCN1C(=O)CCNc1ncccn1` (stereo not drawn), the Percent Effect is 18.4%.
Regarding `Cn1c(Cn2ccnc2)nnc1C1CCCN(C2CCCCC2)C1` (stereo not drawn), the Percent Effect is 8.11%.
As for `Cc1cc(N2CCN(C(=O)c3cc(Cl)c[nH]3)CC2)nc(N)n1`, the Percent Effect came out at 8.22%.
Same read-out and setting: as for `CCNc1cc2c(nn1)CCN(C(=O)c1ccc(NC3CC3)nc1)C2`, the figure is 0%.
As for `Cc1cn2c(n1)CCC(NC(=O)CCn1ccnn1)C2` (stereo not drawn), the Percent Effect was determined as 5.26%.
